Here are results for 7 compounds from paper PMC4102417.

The assay concerns murine 3T3 fibroblasts. As to the kind of experiment: primary screen, percent viability or growth; higher = less effect of the substance. As to the method: Similarly, for measuring the cytotoxicity concentration (CC50) for 3T3 fibroblast cells, cultures were incubated with drugs for 72 hours and developed using Alamar Blue (Alamar Biosciences Inc, Sacramento, CA) as previously described.

On to `O=C1C=C2C=C[C@@H]3C[C@@]2(O1)[C@H]1CCCCN31`, for which the “Mammalian (3T3) cell % growth at 10 uM” value came to 75%.

Regarding `Cc1c(O)c(O)cc2c1CC=C1[C@@]2(C)CC[C@@]2(C)[C@@H]3C[C@](C)(C(=O)O)CC[C@]3(C)CC[C@]12C`, the “Mammalian (3T3) cell % growth at 10 uM” value was determined as 0.1%.

With `CC1=C(O)C(=O)C=C2C1=CC=C1[C@@]2(C)CC[C@@]2(C)[C@@H]3C[C@](C)(C(=O)O)CC[C@]3(C)CC[C@]12C`, the “Mammalian (3T3) cell % growth at 10 uM” value was found to be 1%.

Consider `CC[C@@]1(O)C(=O)OCc2c1cc1n(c2=O)Cc2cc3ccccc3nc2-1`, for which the “Mammalian (3T3) cell % growth at 10 uM” value came out at 94.3%.

Consider `C[C@@H]1CC[C@H]2[C@@H](C)C(=O)O[C@@H]3O[C@@]4(C)CC[C@@H]1[C@]32OO4`, for which the “Mammalian (3T3) cell % growth at 10 uM” value came to 77.6%.

`COc1ccc(C[C@H]2NC[C@H](O)[C@H]2OC(C)=O)cc1`: the “Mammalian (3T3) cell % growth at 10 uM” value is 10.3%.

In the case of `CC(C)c1ccc2c(c1O)CC[C@H]1C3=C(CC[C@]21C)C(=O)OC3`, the “Mammalian (3T3) cell % growth at 10 uM” value was determined as 83.1%.
